According to PubChem BioAssay (NCATS):
Results filed as inconclusive are left out. Calls of active or inactive are those of the source. Calls follow the shape of the dose curve; as a rule, active = well fitted curve in the direction sought with a large enough effect; inconclusive = small, poorly fitted or top-dose-only effect, or another doubt; inactive = no such curve, though single readings can be large; an effect the other way counts as inactive or inconclusive.

What was measured:
HaCat [1] = assay: Cytotoxic Profiling of Annotated Libraries Using Quantitative High-Throughput Screening (AID 1296008); settings: Five cell lines viability, CellTiter-Glo ATP luminescence, 48-72 h; max response: hits give low values; also: nearly all actives have a fitted effect of over 60% in size; also: potency is read from the fitted curve at half-maximal effect; as to max response: % is scaled to controls: 0 for no effect and ±100 for the full control effect
Method in brief: (§1)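 Cytotoxicity was measured as CellTiter-Glo ATP luminescence, read after 10 min at room temperature. Compound treatment of the cells lasted 48 or 72 hr at 37 degrees Celsius in a qHTS format.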

KB-3-1 = assay: as above; settings: Five cell lines viability, CellTiter-Glo ATP luminescence, 48-72 h; max response: hits give low values
Method in brief: as §1

NIH3T3 = assay: as above; settings: Five cell lines viability, CellTiter-Glo ATP luminescence, 48-72 h; max response: hits give low values
Method in brief: as §1

CAOV3 = assay: Primary qHTS to identify gynecologic anti-cancer compounds using libraries of approved drugs and bioactive compounds (AID 1345084); settings: Gynecologic cancer cell panel viability, ATPlite luminescence, 48 h; series mostly up to 57.5 µM; also: nearly all actives have a fitted effect of over 55% in size; also: potency is read from the fitted curve at half-maximal effect; as to activity change, negative = cytotoxicity: % is scaled to controls: 0 for no effect and ±100 for the full control effect
Method in brief: (§2)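 In this quantitative HTS, cell killing is estimated from loss of ATP-dependent luciferase light. Cells see five compound concentrations over a 48 h exposure.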

CASKI = assay: as above; settings: Gynecologic cancer cell panel viability, ATPlite luminescence, 48 h; series mostly up to 57.5 µM
Method in brief: as §2

Es-2 = assay: as above; settings: Gynecologic cancer cell panel viability, ATPlite luminescence, 48 h; series mostly up to 57.5 µM
Method in brief: as §2

HeLa = assay: as above; settings: Gynecologic cancer cell panel viability, ATPlite luminescence, 48 h; series mostly up to 57.5 µM
Method in brief: as §2

JEG-3 = assay: as above; settings: Gynecologic cancer cell panel viability, ATPlite luminescence, 48 h; series mostly up to 57.5 µM
Method in brief: as §2

OV90 = assay: as above; settings: Gynecologic cancer cell panel viability, ATPlite luminescence, 48 h; series mostly up to 57.5 µM
Method in brief: as §2

C33A = assay: as above; settings: Gynecologic cancer cell panel viability, ATPlite luminescence, 48 h; series mostly up to 57.5 µM
Method in brief: as §2

Hek293T = assay: as above; settings: Gynecologic cancer cell panel viability, ATPlite luminescence, 48 h, control line for the selectivity index; series mostly up to 57.5 µM
Method in brief: as §2

HACAT [2] = assay: qHTS assay to identify novel small-molecules to repurpose for Merkel cell carcinoma treatment (AID 1296009); settings: MCC and control cell lines, CellTiter-Glo viability, 72 h; series mostly up to 44.8 µM; also: nearly all actives have a fitted effect of over 60% in size
Method in brief: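 72 hr, 37 degree celsius; NPC 8-pt / MIPE 11-pt dose response; compound pinned in DMSO; CellTiter-Glo, 10 min RT, luminescence; normalized to no-cell and DMSO controls.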

CC(C)c1c2cc(-c3ccnc(NC4CCC(NC5CCOCC5)CC4)n3)ccc2nn1C (stereo not drawn)
inactive: Potency (CAOV3) | Potency (JEG-3)
active: Potency (HaCat [1]) 1.64 µM | Potency (KB-3-1) 0.231 µM | Potency (NIH3T3) 1.03 µM | Potency (CASKI) 0.631 µM | Potency (Es-2) 0.316 µM | Potency (HeLa) 0.708 µM

CC(Nc1ncnc2nc[nH]c12)c1cc2cccc(Cl)c2c(=O)n1-c1ccccc1 (stereo not drawn)
inactive: max response (KB-3-1) -11.3% | Potency (CAOV3) | Potency (Es-2) | Potency (HeLa) | Potency (JEG-3) | Potency (OV90)
active: Potency (HaCat [1]) 20.6 µM | Potency (NIH3T3) 13 µM

CC1COC(Nc2ccc3ncnc(Nc4ccc(OCc5nccs5)c(Cl)c4)c3c2)=N1 (stereo not drawn)
inactive: max response (KB-3-1) -8.52% | max response (NIH3T3) 3.7% | Potency (C33A) | Potency (Es-2) | Potency (HeLa) | Potency (JEG-3)
active: Potency (HaCat [1]) 1.84 µM

C=CC(=O)Nc1cc(Nc2nccc(-c3c[nH]c4ccccc34)n2)c(OC)cc1N(C)CCN(C)C
active: Potency (HaCat [1]) 0.0366 µM | Potency (KB-3-1) 8.2 µM | Potency (NIH3T3) 14.6 µM | Potency (CAOV3) 28.2 µM | Potency (CASKI) 28.2 µM | Potency (Es-2) 20 µM | Potency (HeLa) 15.8 µM

CS(=O)(=O)N(CC(=O)NCC1CC1)c1cc(C(F)(F)F)ccc1Cl
inactive: max response (HaCat [1]) -2.56% | max response (KB-3-1) 5.98% | max response (NIH3T3) -6.39% | Potency (CAOV3) | Potency (Es-2) | Potency (HeLa) | Potency (Hek293T) | Potency (JEG-3) | Potency (OV90)

CS(=O)(=O)N1CCC(NC(=O)c2[nH]ncc2NC(=O)c2c(Cl)cccc2Cl)CC1
active: Potency (HaCat [1]) 4.61 µM | Potency (KB-3-1) 0.82 µM | Potency (NIH3T3) 2.59 µM | Potency (CASKI) 7.94 µM | Potency (Es-2) 4.47 µM | Potency (HeLa) 10 µM | Potency (Hek293T) 5.01 µM
inactive: Potency (JEG-3)

COc1cc2c(cc1OC)-c1[nH]nc(Nc3cccc(F)c3)c1C2
active: Potency (HaCat [1]) 0.0731 µM | Potency (KB-3-1) 0.164 µM | Potency (NIH3T3) 0.731 µM | Potency (CASKI) 0.891 µM | Potency (Es-2) 1.41 µM | Potency (HeLa) 0.562 µM

CCOc1cc2ncc(C#N)c(Nc3ccc(F)c(Cl)c3)c2cc1NC(=O)/C=C/CN(C)C
active: Potency (HaCat [1]) 0.0259 µM | Potency (KB-3-1) 5.8 µM | Potency (NIH3T3) 3.66 µM | Potency (Hek293T) 25.1 µM
inactive: Potency (OV90)

C#CCN(Cc1cc2c(=O)n(C)c(CN3CCN(C)CC3)nc2cc1Cl)c1ccc(C(=O)NCc2cccnc2)cc1
active: Potency (HaCat [1]) 0.0073 µM | Potency (KB-3-1) 0.0411 µM | Potency (CAOV3) 44.7 µM
inactive: max response (NIH3T3) -114% | Potency (OV90)

CCOC(=O)c1sc(NC(=O)[C@H](C(C)C)n2c(=O)[nH]c3ccccc3c2=O)nc1C
inactive: outcome (HaCat [1]) | max response (KB-3-1) 8.45% | Potency (HACAT [2]) | Potency (C33A) | Potency (CAOV3) | Potency (CASKI) | Potency (Es-2) | Potency (HeLa) | Potency (Hek293T) | Potency (JEG-3) | Potency (OV90)

COc1ccc(F)cc1-c1cc(NC(=O)[C@@H]2CCCNC2)ncc1Cl
active: Potency (HaCat [1]) 1.16 µM | Potency (KB-3-1) 0.231 µM | Potency (NIH3T3) 1.03 µM | Potency (CASKI) 0.891 µM | Potency (Es-2) 0.794 µM | Potency (HeLa) 0.708 µM | Potency (Hek293T) 0.398 µM
inactive: Potency (JEG-3)

CN(C)C/C=C/C(=O)Nc1cccc(C(=O)Nc2cccc(Nc3ncc(Cl)c(-c4c[nH]c5ccccc45)n3)c2)c1
active: Potency (HaCat [1]) 4.61 µM | Potency (KB-3-1) 1.03 µM | Potency (NIH3T3) 4.11 µM | Potency (CASKI) 1.58 µM | Potency (Es-2) 8.91 µM | Potency (HeLa) 2 µM

C=C1C(OC(C)=O)CCC2(C)CC3(OC)OC(=O)C(C)=C3CC12 (stereo not drawn)
inactive: max response (HaCat [1]) -0.749% | max response (KB-3-1) 7.17% | max response (NIH3T3) 0.22% | Potency (Es-2) | Potency (HeLa) | Potency (Hek293T)

CC(=O)O[C@H]1CC(C)(C)CC2[C@@]13[C@H](O)C[C@]1(C)[C@@]2(CCC2[C@@]4(C)CC[C@H](O[C@@H]5OC[C@H](O[C@@H]6O[C@H](CO)[C@@H](O)[C@H](O)[C@H]6O[C@@H]6OC[C@@H](O)[C@H](O)[C@H]6O)[C@H](O)[C@H]5O[C@@H]5O[C@H](CO)[C@@H](O)[C@H](O)[C@H]5O)C(C)(C)C4CC[C@]21C)O[C@@H]3O (stereo partly drawn)
active: Potency (HaCat [1]) 3.48 µM | Potency (NIH3T3) 2.76 µM | Potency (JEG-3) 2.82 µM | Potency (OV90) 3.16 µM
inactive: max response (KB-3-1) -24.8% | activity change, negative = cytotoxicity (HeLa) -7.2% [at 11.6 µM]

CC(=O)O[C@@H]1[C@@H](O)[C@H](O[C@H]2CC[C@]34C[C@]35CC[C@]3(C)[C@@H]([C@@]6(C)CC[C@@H](C(C)(C)O)O6)[C@@H](O)C[C@@]3(C)[C@@H]5C[C@H](O[C@@H]3O[C@H](CO)[C@@H](O)[C@H](O)[C@H]3O)[C@H]4C2(C)C)OC[C@H]1O
inactive: outcome (HaCat [1]) | outcome (KB-3-1) | Potency (HACAT [2]) | Potency (C33A) | Potency (CAOV3) | Potency (CASKI) | Potency (Es-2) | Potency (HeLa) | Potency (Hek293T) | Potency (JEG-3) | Potency (OV90)

CC(Oc1ccc2[nH]nc(/C=C/c3cnn(CCO)c3)c2c1)c1c(Cl)cncc1Cl (stereo not drawn)
active: Potency (HaCat [1]) 2.06 µM | Potency (KB-3-1) 0.291 µM | Potency (NIH3T3) 0.517 µM | Potency (Es-2) 20 µM | Potency (HeLa) 1.58 µM | Potency (Hek293T) 10 µM

Nc1ccc(-c2cccc3c(=O)cc(N4CCOCC4)oc23)cc1
inactive: Potency (JEG-3)
active: Potency (HaCat [1]) 6.51 µM | Potency (KB-3-1) 20.6 µM | Potency (NIH3T3) 8.2 µM | Potency (CASKI) 12.6 µM | Potency (OV90) 11.2 µM
